A number with no mark means an inactive call. Results filed as inconclusive are left out. Active and inactive are the calls of the source. Unless noted, the call rests on the fitted dose curve; in most records, active means well fitted curve in the direction sought with a large enough effect; inconclusive means small, poorly fitted or top-dose-only effect, or another doubt; inactive means no such curve, though single readings can be large; an effect the other way counts as inactive or inconclusive.

The source of these data is PubChem BioAssay (NCATS).

In experiment [1] the target is Lysosomal acid glucosylceramidase (Homo sapiens) (UniProt P04062). Put plainly: Glucocerebrosidase-p2 (AID 348; in the data active means potency below about 10 µM; further: potency means the concentration at half of the fitted maximal effect). As to conditions: purified GBA, blue fluorogenic substrate, 40 min. In short, it runs like this:
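Normal human glucocerebrosidase (0.2 nM) with blue fluorogenic substrate (80 uM final) in citrate/phosphate pH 5.9 with 10mM sodium taurocholate, 0.01% tween-20; 40 min RT, NaOH/glycine stop; fluorescence Ex 365/Em 440; AC50 from a titration from 0.6 nM upwards.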

The nature of experiment [2]: NFAT Signaling Pathway (AID 444; active means well fitted curve in either direction with a large enough effect, not every such curve was filed as active;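 further: carbachol stimulus at about its EC50 of 1 µM final; on the % scale 0 is the no-effect control and ±100 the full control effect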). As to conditions: Jurkat NFAT-bla M1, carbachol, beta-lactamase ratio, 5 h; at 7.69 µM (top of the series) unless noted. In short, it runs like this: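 Read-out: CCF4 FRET ratio (460 nm/530 nm) after 1 h RT dye loading, used for %activity and AC50 from titration series. Cells: Jurkat NFAT-β-lactamase/M1 line, treated with compound plus 1 uM carbachol for 5 h, 37 °C.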

The nature of experiment [3]: Stat Signaling Pathway (AID 446; active means well fitted curve in either direction with a large enough effect, not every such curve was filed as active;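 further: ME-180 cervical cancer cells given 40 pM IL-6 alongside compound; SIE-controlled beta-lactamase reporter measured as 460/530 nm FRET emission ratio; on the % scale 0 is the no-effect control and ±100 the full control effect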). As to conditions: ME-180 SIE beta-lactamase reporter, IL-6 stimulated, 5 h; at 7.69 µM (top of the series) unless noted. A digest of the protocol: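 FRET read-out (405 nm excitation, 460/530 nm emission) of a beta-lactamase reporter under a STAT-inducible element in ME-180 cervical carcinoma cells. Cells with compound receive 40 pM IL-6 for 5 h. Values are normalised to AC90 stimulation and AC90 JAK-inhibitor controls.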

In experiment [4] the target is Glucocorticoid receptor (Homo sapiens) (UniProt P04150). Kind of experiment: GR-GFP Redistribution (AID 450;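 active means compounds whose dose series gives a full or clear partial fitted curve of increased nuclear translocation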; further: potency means the concentration at half of the fitted maximal effect). As to conditions: U2OS GR-GFP nuclear translocation, laser cytometry, 2 h.
For experiment [5] the target is unchanged. Kind of experiment: GR-EFC Redistribution (AID 451; calls by dose curve; further: potency means the concentration at half of the fitted maximal effect). As to conditions: CHO-K1 GR-EFC translocation, beta-gal luminescence, 2 h. A digest of the protocol: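 Translocation of GR-ED fusion to nuclear EA restores b-gal, read by luminescence after 1 h room-temperature detection. Engineered CHO-K1 biosensor cells, 1,000/well, exposed 2 h at 37 C to titrations up to 46 uM final.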

The target of experiment [6] is Mitogen-activated protein kinase 10 (Mus musculus) (UniProt Q61831). Put plainly: JNK3 AlphaScreen Assay (AID 530; active means well fitted curve in either direction with a large enough effect, not every such curve was filed as active;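 further: kinase came from lysate of stimulated human HepG2 cells; signal reports phosphorylation of biotinylated GST-cJun 1-79 at Ser73 with 10 µM ATP; on the % scale 0 is the no-effect control and ±100 the full control effect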). As to conditions: JNK3 lysate, c-Jun phosphorylation; series mostly up to 57.1 µM. A digest of the protocol:
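Kinase buffer: 20 mM Tris-HCl pH 7.6, 10 mM MgCl2, 1 mM DTT, 0.1 mM Na3VO4, 0.01% Tween-20; ATP 10 uM. Substrate biotin-GST-cJun(1-79), enzyme from activated HepG2 lysates. Detection by Ser73 phospho-antibody AlphaScreen.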
Background: Alpha assays give light when donor and acceptor beads are brought close together.

Experiment [7] has as its target Dual specificity protein kinase CLK4 (Homo sapiens) (UniProt Q9HAZ1). Kind of experiment: qHTS Assay for Inhibitors of CDC-like Kinase 4 (Kinase-Glo Assay) (AID 1770). Further: nearly all actives have a fitted effect of over 65% in size. Further: potency means the concentration at half of the fitted maximal effect. As to conditions: recombinant Clk4, Kinase-Glo ATP depletion luminescence; series mostly up to 66.7 µM. A digest of the protocol: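 Recombinant human Clk4 (25 nM) phosphorylated RS repeat peptide (100 uM) with 1 uM ATP in Tris pH 7.5/MgCl2/EGTA/DTT/Triton buffer for 4.5 h at room temperature. Residual ATP was quantified by Kinase-Glo luciferase luminescence.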
Background: qHTS replaces the single test concentration by a dilution series.

For experiment [8] the target is unchanged. Put plainly: qHTS Assay for Inhibitors of CDC-like Kinase 4 (ADP-FP Assay) (AID 1795). Further: nearly all actives have a fitted effect of over 60% in size. Further: potency means the concentration at half of the fitted maximal effect. As to conditions: Transcreener ADP fluorescence polarization; series mostly up to 50 µM. A digest of the protocol:
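Recombinant human Clk4 (6.25 nM) phosphorylated RS repeat peptide (100 uM) with 1 uM ATP in Tris pH 7.5/MgCl2/EGTA/DTT/Triton buffer for one hour. ADP was quantified by Transcreener competitive fluorescence polarization against an ADP calibration curve.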

The target of experiment [9] is Ubiquitin carboxyl-terminal hydrolase 1 (Homo sapiens) (UniProt O94782). Kind of experiment: Inhibitors of USP1/UAF1: Pilot qHTS (AID 504865).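 Further: rhodamine fluorescence freed from ubiquitin-rhodamine substrate followed over time; top concentration of the series differs between compounds; on the % scale 0 is the no-effect control and ±100 the full control effect; nearly all actives have a fitted effect of over 35% in size.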 As to conditions: purified USP1/UAF1, Ub-rhodamine cleavage fluorescence; series mostly up to 54.9 µM. In short, it runs like this:
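USP1/UAF1 complex (1nM) preincubated with compound 15 min at room temperature, then Ub-Rho substrate (150nM final) added. Fluorescence read kinetically at 480/540 nm, 6 reads every 60 seconds. Buffer: 50mM HEPES pH 7.8, 0.5mM EDTA, 0.1 mg/ml BSA, 1mM TCEP, 0.01% Tween-20.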

A short description of experiment [10]: Primary qHTS for small molecule stabilizers of the endoplasmic reticulum resident proteome: Secreted ER Calcium Modulated Protein (SERCaMP) assay (AID 1508630). Further: on the % scale 0 is the no-effect control and ±100 the full control effect. As to conditions: SH-SY5Y GLuc-SERCaMP (Gaussia luciferase released on ER calcium loss) secretion, thapsigargin, luminescence; series mostly up to 38.4 µM. In short, it runs like this: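 The SH-SY5Y reporter protocol was run at 3 concentrations up to 38.3 uM (primary) or 11 concentrations (follow-up): 16 h compound, 100 nM thapsigargin for 4 h, then extracellular luciferase luminescence.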

Experiment [11] has as its target Cytochrome P450 1A2 (Homo sapiens) (UniProt P05177). Kind of experiment: p450-cyp1a2 (AID 410; calls by dose curve; further: potency means the concentration at half of the fitted maximal effect). As to conditions: recombinant CYP1A2, luciferin-ME demethylation, luminescence; series mostly up to 57 µM. A digest of the protocol:
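Read-out is luminescence from luciferin produced by CYP1A2 demethylation of Luciferin-ME (100uM, at Km). Detection reagent stopped the 60 min NADPH-dependent reaction; signals were normalized to 57 uM furafylline.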

Experiment [12] addresses 3',5'-cyclic-AMP phosphodiesterase 4B (Homo sapiens) (UniProt Q07343). Kind of experiment: qHTS Assay for Inhibitors of PDE-IV (AID 607; active means well fitted activation curve with a large enough effect in the main read-out, with a control signal flat, not every such curve was filed as active; further: % of control where 0% means no effect). As to conditions: HEK293 ACTOne CNG channel cells, membrane potential fluorescence; series mostly up to 22.9 µM. In short, it runs like this:
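Cell-based read-out of cAMP via a modified cyclic nucleotide-gated channel and membrane potential dye (535/590 nm) in HEK293 cells expressing PDE4 endogenously. Compounds tested up to 22.9 uM final; 100 uM RO 20-1724 reference.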

A short description of experiment [13]: AP1 Signaling Pathway (AID 357; active means well fitted curve in either direction with a large enough effect, not every such curve was filed as active). As to conditions: ME-180 (cervical carcinoma) AP-1-bla reporter, EGF-induced, beta-lactamase ratio, 5 h; at 7.69 µM (top of the series) unless noted. A digest of the protocol:
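Beta-lactamase reporter under AP-1 response element, ME-180 background. Stimulus: EC50 EGF. Compound exposure 5 h, 37 °C. Detection: CCF4, 2.5 h RT, 460/530 nm. Values: AC50 from titration.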

Experiment [14] addresses Cytochrome P450 3A4 (Homo sapiens) (UniProt P08684). Kind of experiment: qHTS Assay for Inhibitors and Substrates of Cytochrome P450 3A4 (AID 884). Further: potency means the concentration at half of the fitted maximal effect; nearly all actives have a fitted effect of over 50% in size. As to conditions: recombinant CYP3A4, Luciferin-PPXE luminescence; series mostly up to 57.1 µM. A digest of the protocol:
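Luminescent readout of luciferin produced by CYP3A4 (20 nM) dealkylation of Luciferin-PPXE, 25 uM (its KM). NADPH-driven reaction ran 60 min at RT after 10 min compound preincubation; data scaled to 57 uM ketoconazole as 100% inhibition.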

Experiment [15] shares this target. Put plainly: qHTS Assay for Activators of Cytochrome P450 3A4 (AID 885). Further: nearly all actives have a fitted effect of over 65% in size. As to conditions: recombinant CYP3A4, Luciferin-PPXE luminescence, 60 min; series mostly up to 57.1 µM. In short, it runs like this:
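Luminescent readout of luciferin formed from 25 uM Luciferin-PPXE (KM level) by 20 nM CYP3A4 in 200 mM KPO4, with 60 min NADPH-driven reaction at room temperature after 10 min compound exposure. Ketoconazole (57 uM) defined 100% inhibition.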

For experiment [16], the target named is Dual specificity protein kinase CLK4 (Homo sapiens) (UniProt Q9HAZ1). Kind of experiment: qHTS Assay for Inhibitors of CDC-like Kinase 4 (ADP-Glo Assay) (AID 1771). Further: potency means the concentration at half of the fitted maximal effect; nearly all actives have a fitted effect of over 70% in size. As to conditions: recombinant CLK4, ADP-Glo luminescence; series mostly up to 80 µM. In short, it runs like this: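 In this ADP-Glo format, 1 uM ATP and 100 uM RS peptide served as substrates for 25 nM Clk4 in Mg2+/EGTA/DTT/Triton buffer; reactions ran 1 hr at room temperature before luminescent ADP quantification.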
Dual specificity protein kinase CLK4 (Homo sapiens), sequence (Q9HAZ1 whole entry, looked up): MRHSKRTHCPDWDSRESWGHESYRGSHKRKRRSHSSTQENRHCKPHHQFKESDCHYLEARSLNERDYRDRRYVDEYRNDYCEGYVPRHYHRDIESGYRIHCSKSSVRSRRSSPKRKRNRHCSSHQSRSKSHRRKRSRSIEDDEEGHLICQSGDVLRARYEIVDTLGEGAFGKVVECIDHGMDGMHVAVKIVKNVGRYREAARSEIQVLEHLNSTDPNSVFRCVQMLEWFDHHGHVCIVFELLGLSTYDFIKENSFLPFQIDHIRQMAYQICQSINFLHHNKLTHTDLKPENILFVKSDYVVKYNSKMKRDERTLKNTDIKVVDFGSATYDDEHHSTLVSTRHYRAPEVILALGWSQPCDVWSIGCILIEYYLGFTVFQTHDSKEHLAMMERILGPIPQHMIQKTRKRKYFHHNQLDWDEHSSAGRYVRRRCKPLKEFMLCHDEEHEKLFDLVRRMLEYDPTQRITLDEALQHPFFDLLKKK

Cytochrome P450 3A4 (Homo sapiens), sequence (P08684 whole entry, looked up): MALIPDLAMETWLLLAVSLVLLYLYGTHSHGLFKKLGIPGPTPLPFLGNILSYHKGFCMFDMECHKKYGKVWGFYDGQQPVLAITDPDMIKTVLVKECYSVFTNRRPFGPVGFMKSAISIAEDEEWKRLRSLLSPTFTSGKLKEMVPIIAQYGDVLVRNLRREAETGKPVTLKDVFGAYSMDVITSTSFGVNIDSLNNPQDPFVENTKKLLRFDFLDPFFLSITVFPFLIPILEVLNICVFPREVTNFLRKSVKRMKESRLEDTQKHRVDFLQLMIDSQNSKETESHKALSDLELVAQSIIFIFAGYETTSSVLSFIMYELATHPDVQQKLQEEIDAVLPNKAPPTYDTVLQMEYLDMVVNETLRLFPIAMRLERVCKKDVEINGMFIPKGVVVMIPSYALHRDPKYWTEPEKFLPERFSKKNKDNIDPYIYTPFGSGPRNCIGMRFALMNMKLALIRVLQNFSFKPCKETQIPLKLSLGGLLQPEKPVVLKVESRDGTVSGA
Cytochrome P450 1A2 (Homo sapiens), sequence (P05177 whole entry, looked up): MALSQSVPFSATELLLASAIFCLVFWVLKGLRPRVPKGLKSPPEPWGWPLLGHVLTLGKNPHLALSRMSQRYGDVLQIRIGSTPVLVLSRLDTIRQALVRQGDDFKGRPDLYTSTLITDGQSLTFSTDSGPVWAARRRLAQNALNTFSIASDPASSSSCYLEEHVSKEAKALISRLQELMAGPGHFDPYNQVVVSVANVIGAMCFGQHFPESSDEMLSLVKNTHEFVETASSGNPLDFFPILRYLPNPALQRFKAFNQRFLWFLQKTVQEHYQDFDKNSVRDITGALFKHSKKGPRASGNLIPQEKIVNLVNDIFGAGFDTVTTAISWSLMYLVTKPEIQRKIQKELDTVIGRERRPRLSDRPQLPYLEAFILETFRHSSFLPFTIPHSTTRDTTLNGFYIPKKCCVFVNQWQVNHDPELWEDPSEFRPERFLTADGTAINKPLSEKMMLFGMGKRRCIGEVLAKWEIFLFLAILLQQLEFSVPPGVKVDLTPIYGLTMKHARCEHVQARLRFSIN
Lysosomal acid glucosylceramidase (Homo sapiens), sequence (P04062 whole entry, looked up): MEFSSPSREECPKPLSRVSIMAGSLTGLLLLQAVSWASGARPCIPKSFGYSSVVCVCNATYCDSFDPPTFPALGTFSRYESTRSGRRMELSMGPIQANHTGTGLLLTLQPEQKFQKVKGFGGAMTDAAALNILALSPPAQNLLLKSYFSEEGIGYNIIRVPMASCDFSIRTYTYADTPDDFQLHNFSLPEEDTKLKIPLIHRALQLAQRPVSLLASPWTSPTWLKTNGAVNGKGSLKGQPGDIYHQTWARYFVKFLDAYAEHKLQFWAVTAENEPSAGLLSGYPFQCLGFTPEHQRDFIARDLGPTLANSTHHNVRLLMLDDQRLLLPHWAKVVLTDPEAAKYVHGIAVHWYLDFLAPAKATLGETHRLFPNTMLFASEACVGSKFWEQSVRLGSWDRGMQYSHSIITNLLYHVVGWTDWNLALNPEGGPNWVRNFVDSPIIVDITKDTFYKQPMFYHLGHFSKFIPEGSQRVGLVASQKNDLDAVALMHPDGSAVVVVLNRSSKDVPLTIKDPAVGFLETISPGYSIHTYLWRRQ
Ubiquitin carboxyl-terminal hydrolase 1 (Homo sapiens), sequence (O94782 whole entry, looked up): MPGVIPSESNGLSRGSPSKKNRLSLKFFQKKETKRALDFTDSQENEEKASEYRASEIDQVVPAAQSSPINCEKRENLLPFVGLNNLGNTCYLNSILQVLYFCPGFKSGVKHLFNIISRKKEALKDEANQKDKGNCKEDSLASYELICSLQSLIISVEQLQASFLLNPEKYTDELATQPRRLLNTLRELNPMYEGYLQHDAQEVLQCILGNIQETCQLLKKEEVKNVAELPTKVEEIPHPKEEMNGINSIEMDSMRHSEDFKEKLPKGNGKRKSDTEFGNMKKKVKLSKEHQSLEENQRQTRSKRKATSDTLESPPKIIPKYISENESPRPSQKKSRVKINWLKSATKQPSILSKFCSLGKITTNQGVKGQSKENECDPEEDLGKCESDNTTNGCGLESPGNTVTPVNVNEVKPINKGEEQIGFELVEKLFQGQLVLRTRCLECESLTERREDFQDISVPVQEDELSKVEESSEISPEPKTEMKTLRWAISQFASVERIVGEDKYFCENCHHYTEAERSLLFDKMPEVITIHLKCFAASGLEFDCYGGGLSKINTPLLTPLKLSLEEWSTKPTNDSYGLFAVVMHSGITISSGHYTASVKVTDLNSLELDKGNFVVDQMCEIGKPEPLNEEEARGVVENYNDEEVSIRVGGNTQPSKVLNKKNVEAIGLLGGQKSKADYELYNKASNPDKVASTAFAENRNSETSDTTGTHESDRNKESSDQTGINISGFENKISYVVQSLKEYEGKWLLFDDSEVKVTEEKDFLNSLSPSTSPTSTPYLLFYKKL
3',5'-cyclic-AMP phosphodiesterase 4B (Homo sapiens), sequence (Q07343 whole entry, looked up): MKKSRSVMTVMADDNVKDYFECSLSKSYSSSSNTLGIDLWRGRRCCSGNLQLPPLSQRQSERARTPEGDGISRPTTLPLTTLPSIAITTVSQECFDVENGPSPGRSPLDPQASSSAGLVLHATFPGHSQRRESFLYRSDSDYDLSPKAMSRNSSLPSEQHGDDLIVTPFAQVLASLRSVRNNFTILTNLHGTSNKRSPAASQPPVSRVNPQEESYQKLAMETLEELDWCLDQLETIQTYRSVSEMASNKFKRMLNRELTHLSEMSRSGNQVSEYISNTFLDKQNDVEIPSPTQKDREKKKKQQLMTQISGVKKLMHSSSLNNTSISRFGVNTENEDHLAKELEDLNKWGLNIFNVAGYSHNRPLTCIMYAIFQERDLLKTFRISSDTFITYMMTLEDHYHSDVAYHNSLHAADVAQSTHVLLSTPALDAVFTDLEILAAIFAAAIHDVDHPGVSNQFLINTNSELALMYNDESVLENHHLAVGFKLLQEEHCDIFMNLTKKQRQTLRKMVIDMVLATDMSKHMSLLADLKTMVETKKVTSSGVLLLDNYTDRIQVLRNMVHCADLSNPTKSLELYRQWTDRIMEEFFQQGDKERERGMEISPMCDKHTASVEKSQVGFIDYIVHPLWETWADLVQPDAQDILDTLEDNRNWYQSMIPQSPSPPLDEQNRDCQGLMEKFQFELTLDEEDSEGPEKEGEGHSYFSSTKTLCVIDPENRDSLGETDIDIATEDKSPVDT
Glucocorticoid receptor (Homo sapiens), sequence (P04150 whole entry, looked up, the tested form may be a part): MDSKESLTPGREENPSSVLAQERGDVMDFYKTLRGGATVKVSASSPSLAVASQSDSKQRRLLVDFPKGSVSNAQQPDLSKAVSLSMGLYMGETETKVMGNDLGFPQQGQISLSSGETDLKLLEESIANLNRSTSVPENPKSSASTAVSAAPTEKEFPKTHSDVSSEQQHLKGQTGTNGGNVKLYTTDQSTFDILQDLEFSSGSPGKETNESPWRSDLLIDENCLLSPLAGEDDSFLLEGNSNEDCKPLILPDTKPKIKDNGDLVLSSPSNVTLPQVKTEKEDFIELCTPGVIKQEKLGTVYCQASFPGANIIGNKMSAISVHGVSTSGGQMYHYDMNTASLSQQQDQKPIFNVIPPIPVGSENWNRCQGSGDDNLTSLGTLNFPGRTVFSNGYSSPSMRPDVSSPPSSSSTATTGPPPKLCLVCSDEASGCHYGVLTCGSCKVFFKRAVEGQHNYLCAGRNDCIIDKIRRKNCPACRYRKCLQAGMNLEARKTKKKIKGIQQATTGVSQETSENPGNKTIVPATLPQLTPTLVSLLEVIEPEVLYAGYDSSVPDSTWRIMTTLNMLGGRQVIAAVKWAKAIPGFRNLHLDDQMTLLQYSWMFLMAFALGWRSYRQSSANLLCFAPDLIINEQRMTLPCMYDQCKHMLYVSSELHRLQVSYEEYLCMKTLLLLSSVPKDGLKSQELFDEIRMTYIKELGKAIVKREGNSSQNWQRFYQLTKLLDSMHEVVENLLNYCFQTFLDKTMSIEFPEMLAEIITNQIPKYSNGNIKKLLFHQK

With `c1nc(N2CCOCC2)c2cc(-c3ccoc3)ccc2n1`, the Potency was greater than 11.4 µM in [1]; greater than 46 µM in experiment [4]; greater than 46 µM in experiment [5]; 0.224 µM (active) in experiment [7]; 0.178 µM (active) in experiment [8]. In addition, the activity change, negative = inhibition in experiment [2] was 17.9%. In addition, the activity, negative = inhibition in experiment [3] is -19.4%. Besides, the Potency result in [6] and in experiment [9] was “inactive” each time. For the same compound, the result in experiment [10] was inactive.
On to `CN(C)C(=O)c1ccc(-c2nc(-n3ccnc3)c3ccccc3n2)cc1`, for which the Potency in experiment [11] is 20 µM (active); in experiment [4], greater than 46 µM; in experiment [5] it was greater than 46 µM. Also, in [2], the activity change, negative = inhibition is 2.92%. The activity, negative = inhibition in experiment [3] was 6.8%. In addition, the Potency result in [6], in experiment [12], in [7] and in experiment [9] was “inactive” each time. Further, in experiment [10], the result was inactive.
In the case of `Cc1cnc(CNc2ncncc2-c2ccoc2)cn1`, the Potency is greater than 11.4 µM in [1]; 12.6 µM (active) in experiment [11]; greater than 46 µM in experiment [4]; greater than 46 µM in experiment [5]; 2 µM (active) in [14]. The activity change, negative = inhibition in [13] is 0.489%; in experiment [2], -1.22%. For the same compound, in experiment [3], the activity, negative = inhibition was 3.39%. Further, the Potency entry in experiment [6], in [12], in [15], in [7] and in experiment [9] was “inactive” each time. The outcome in experiment [10] was inactive.
Regarding `Cc1cnc(CNc2ncncc2-c2ccc(N(C)C)cc2)cn1`, the Potency in experiment [1] was greater than 11.4 µM; in [11] it was 3.16 µM (active); in [4] it was greater than 46 µM; in experiment [5] it was greater than 46 µM; in [14], 2 µM (active); in experiment [16], 15.8 µM (active). Moreover, the results for the activity change, negative = inhibition in [13] and in experiment [2] were 3.22% and -0.821%, respectively. In [3], the activity, negative = inhibition was 13.6%. The Potency entry in experiment [6], in experiment [12], in [15], in experiment [8] and in [9] was “inactive” throughout. Also, the outcome in experiment [10] was inactive.
With `COCCn1c(=O)c(-c2cccc(C#N)c2)nc2cnc(Oc3ccc(OC)cc3)nc21`, the activity change, negative = inhibition in [13] is -21.9%; in experiment [2], 7%. For the same compound, the Potency in experiment [11] was 12.6 µM (active); in experiment [4] it was greater than 9.22 µM; in experiment [5], greater than 46 µM; in [14] it was 2.51 µM (active). In experiment [3], the activity, negative = inhibition is -15%. Further, the Potency result in experiment [6], in [12], in [15], in experiment [7], in [8] and in [9] was “inactive” each time. For the same compound, the outcome in experiment [10] was inactive.
For `COc1ccccc1-c1cc(-n2ccnc2)ncn1`, the Potency in [1] was greater than 11.4 µM; in [11], 0.316 µM (active); in experiment [4], greater than 46 µM; in experiment [5], greater than 46 µM; in experiment [14], 0.316 µM (active); in experiment [7], 6.31 µM (active). For the same compound, the activity change, negative = inhibition in [13] is 8.26%; in [2], 7.77%. In experiment [3], the activity, negative = inhibition was 10.2%. In addition, the Potency entry in experiment [6], in experiment [12], in [15] and in experiment [9] was “inactive” in each case. For the same compound, the result in experiment [10] was inactive.
